Laboratory results: PubChem BioAssay (NCI)
About 79,000 compounds went through this panel and 15% of them were active in at least one assay; those are over-represented in the sample as a whole. Values without a mark were called inactive. The source made the active and inactive calls. Rule as the data show it: active = growth inhibition above about 70%; inactive = the rest.

Columns and labels:
[1] = NCI Yeast Anticancer Drug Screen. Data for the rad50 strain (AID 155);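 also: 0% = growth of vehicle-only cultures of the same strain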; conditions: S. cerevisiae rad50 strain growth inhibition, stronger effect = higher value
Summary of the method: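 Relative growth inhibition (compound vs vehicle) was measured in yeast with a defined repair-gene alteration.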

[2] = NCI Yeast Anticancer Drug Screen. Data for the mec2-1 strain (AID 157); conditions: S. cerevisiae mec2-1 strain, stronger effect = higher value
Summary of the method: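 Readout is yeast growth inhibition, normalised to vehicle-treated controls, in the mec2-1 strain exposed to compound.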

[3] = NCI Yeast Anticancer Drug Screen. Data for the sgs1 mgt1 strain (AID 161);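 also: 0% = growth of cultures given vehicle only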; conditions: S. cerevisiae sgs1 mgt1 strain, stronger effect = higher value
Summary of the method: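 Growth of a repair-deficient yeast mutant was monitored after compound treatment and expressed as inhibition relative to vehicle-treated cultures.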

[4] = NCI Yeast Anticancer Drug Screen. Data for the cln2 rad14 strain (AID 165);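 also: 0% = growth equal to vehicle treated cultures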; conditions: S. cerevisiae cln2 rad14 strain, stronger effect = higher value
Summary of the method: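 Relative to vehicle controls, growth inhibition of compound-treated cln2 rad14 yeast was recorded.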

[5] = NCI Yeast Anticancer Drug Screen. Data for the bub3 strain (AID 167); conditions: S. cerevisiae bub3 mutant strain, stronger effect = higher value
Summary of the method: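 Screening used yeast with an engineered genetic alteration affecting cell cycle control. Compound-exposed cultures were compared with vehicle cultures, and reduced growth was taken as inhibition.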

[6] = NCI Yeast Anticancer Drug Screen. Data for the mlh1 rad18 strain (AID 175); conditions: S. cerevisiae mlh1 rad18 strain growth inhibition, stronger effect = higher value
Summary of the method: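 Test agents were incubated with a yeast strain of defined genotype (DNA damage repair defect). Inhibition of growth was derived by comparison with vehicle-exposed cultures.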

[7] = at 5.0 µM (retest, dose inferred, filed as 0.5)
[8] = at 50.0 µM (retest, dose inferred, filed as 5.0)

| SMILES | growth inhibition [1, 7] | growth inhibition [1, 8] | growth inhibition ([1]; at 50.0 µM) | growth inhibition [2, 7] [%] | growth inhibition [2, 8] | growth inhibition ([2]; at 50.0 µM) | growth inhibition [3, 7] | growth inhibition [3, 8] | growth inhibition ([3]; at 50.0 µM) | growth inhibition [4, 7] | growth inhibition [4, 8] | growth inhibition ([4]; at 50.0 µM) | growth inhibition [5, 7] | growth inhibition [5, 8] | growth inhibition ([5]; at 50.0 µM) | growth inhibition [6, 7] | growth inhibition [6, 8] | growth inhibition ([6]; at 50.0 µM) |
| --- | --- | --- | --- | --- | --- | --- | --- | --- | --- | --- | --- | --- | --- | --- | --- | --- | --- | --- |
| O=C1C=C(OCC=C(C(F)(F)F)C(F)(F)F)C(=O)c2ccccc21 | -6% | 18% | 55.1% | 27 | 68% | 64.8% | 24% | 74% (active) | 66.9% | -1% | 25% | 49.4% | 1% | 52% | 67.2% | 45% | 67% | 80.3% (active) |
| CC(=O)NS(=O)(=O)c1ccc(N=Cc2cc(Cl)cc(Cl)c2O)cc1 | 25% | 98% (active) | 83% (active) | 19 | 99% (active) | 92.1% (active) | 13% | 79% (active) | 44.5% | 46% | 98% (active) | 87.8% (active) | 44% | 99% (active) | 90.7% (active) | 67% | 99% (active) | 88% (active) |
| CCCCCCCCCCCCO | 10% | 23% | 64.4% | 9 | 24% | 42% | -4% | 28% | 60.8% | 0% | 12% | -4.65% | -6% | 51% | 2.85% | 12% | 55% | 76.4% (active) |
| CCOP(=O)(OCC)OC1c2[nH]ccc2-c2cc(C(=O)OC)[nH]c2C1OC (stereo not given) | 3% | 11% | 12.5% | 0 | 10% | 25.9% | -3% | 17% | 83.2% (active) | -6% | 6% | 5.9% | 3% | -2% | 21.5% | -5% | 15% | 61.4% |
| CCc1ccc(C(=O)O)c2ccccc12 | -8% | 81% (active) | 68.1% | 8 | 48% | 24.9% | -2% | 72% (active) | 35.1% | 8% | 69% | 51.6% | -6% | 62% | 8.4% | -1% | 85% (active) | 51.6% |
| C/C(=N/NC(=O)C[n+]1ccccc1)C(CN(CC(C)C)CC(C)C)C(=O)Nc1ccc(C)cc1C (stereo not given) | 5% | 5% | 30.1% | -10 | -10% | 40.2% | 5% | 5% | 8.65% | 5% | 5% | 41% | 12% | 12% | 58% | 6% | 6% | 70.2% (active) |
| CC(C)N=Cc1cc(Br)cc(Br)c1O.CC(C)N=Cc1cc(Br)cc(Br)c1O.[Co] | 93% (active) | 99% (active) | 92% (active) | 54 | 99% (active) | 90.6% (active) | 87% (active) | 99% (active) | 98% (active) | 88% (active) | 99% (active) | 65% | 98% (active) | 99% (active) | 86.3% (active) | 98% (active) | 99% (active) | 88.7% (active) |
| O=C(CC(C(=O)O)c1c[nH]c2ccccc12)c1ccccc1 (stereo not given) | -2% | -2% | 45.4% | -3 | 7% | -18.6% | -5% | 0% | 56.8% | -5% | -63% | -16.6% | -1% | 7% | 93.8% (active) | -4% | 1% | -0.1% |
| OCCCC(Sc1ccccc1)c1ccccc1 (stereo not given) | -1% | 25% | 46.4% | -18 | 13% | 78.5% (active) | -15% | 23% | 67.2% | -1% | -1% | 40.2% | -4% | 3% | -0.25% | 28% | 23% | 52.2% |
| CCOC(=O)CN1C(=O)S/C(=C/c2ccc([N+](=O)[O-])o2)C1=O | 9% | 93% (active) | 77.2% (active) | 3 | 94% (active) | 76% (active) | 12% | 98% (active) | 91.3% (active) | -3% | 89% (active) | 56.3% | 3% | 96% (active) | 86% (active) | 21% | 96% (active) | 87.1% (active) |
